The text below walks through data of the supplement of paper PMC10011410.

± gives the standard deviation of the averaged measurements.

For this assay, the system named is AmpC beta-lactamase (E. coli). Kind of assay: AmpC inhibition relative to DMSO; higher = more inhibition. In a few lines:
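In this aggregation counter-screen, E. coli AmpC β-lactamase (5 nM) was held in 50 mM sodium phosphate, pH 7.0, containing 1.0% DMSO with or without 0.01% Triton X-100, and compounds at 4, 11, 33 and 100 μM were incubated with the enzyme for 5 min at RT. Nitrocefin was then added and absorbance at 482 nm was followed for 5 min, with rates background-subtracted against enzyme-free wells. Values are the mean of four technical replicates. Percent inhibition is expressed relative to solvent-only wells.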

[1] abbreviates: 4 µM, detergent: 0.01% Triton X-100.
Where [2] appears, read: 11 µM, detergent: 0.01% Triton X-100.
Where [3] appears, read: 33 µM, detergent: 0.01% Triton X-100.
The mark [4] stands for this setting: 100 µM, detergent: 0.01% Triton X-100.
Where [5] appears, read: 100 µM, detergent: no detergent.

As to `C=C1C(=O)O[C@H](CCC)[C@H]1C(=O)O`, the AmpC inhibition is, setting by setting: under setting [1], 0.817 ± 3%; (4 µM, detergent: no detergent) 2.33 ± 5.5%; under setting [2], 3.75 ± 2.7%; (11 µM, detergent: no detergent) -0.423 ± 6.2%; under setting [3], 0.478 ± 2.6%; (33 µM, detergent: no detergent) -0.772 ± 6.7%. The AmpC inhibition is, setting by setting: under setting [4], 2.9 ± 2%; under setting [5], 0.697 ± 4.5%.
`CC(C)([C@](C1=O)(C2=O)C/C=C(C)\C)[C@@H](C[C@]31C[C@@H](C(C)(OC3=C2C(C4=CC(O)=C(C=C4)O)=O)C)C/C=C(C)\C)C/C=C(C)\C`: the AmpC inhibition by setting is: under setting [1], 8.42 ± 5.3%; (4 µM, detergent: no detergent) 13.3 ± 3.5%; under setting [2], 4.79 ± 3.2%; (11 µM, detergent: no detergent) 90 ± 9.4%; under setting [3], 4.67 ± 6.9%; (33 µM, detergent: no detergent) 93.15 ± 0.89%. The AmpC inhibition is 2.77 ± 1.7% under setting [4] and 92.3 ± 0.78% under setting [5].
Turning to `CCCCCCCCCCCC1=C(O)C(=O)C=C(O)C1=O`, the AmpC inhibition reads like this: under setting [1], 8.62 ± 5.2%; (4 µM, detergent: no detergent) -3.71 ± 8%; under setting [2], 2.92 ± 1.7%; (11 µM, detergent: no detergent) 17.5 ± 8.6%; under setting [3], 3.12 ± 4.7%; (33 µM, detergent: no detergent) 60.9 ± 17%. In addition, the AmpC inhibition under setting [4] is 5.91 ± 2.8% and the AmpC inhibition under setting [5] stood at 92.1 ± 5.4%.
`Cc1cc(-c2ccccc2)cc(C(=O)NNS(=O)(=O)c2ccccc2)c1F`: the AmpC inhibition reads like this: under setting [1], 10.3 ± 2.6%; (4 µM, detergent: no detergent) 7.83 ± 8%; under setting [2], 6.24 ± 2.3%; (11 µM, detergent: no detergent) 9.5 ± 7%; under setting [3], 1.15 ± 3%; (33 µM, detergent: no detergent) 15 ± 4.6%. Further, the AmpC inhibition stood at 8.19 ± 9.7% under setting [4] and 53.4 ± 7.8% under setting [5].
As to `O=C(NNS(=O)(=O)c1ccccc1F)c1cc(F)cc(-c2ccccn2)c1`, the AmpC inhibition runs as follows: under setting [1], 10.7 ± 1.2%; (4 µM, detergent: no detergent) 1.11 ± 11%; under setting [2], 5.78 ± 2.7%; (11 µM, detergent: no detergent) 8.02 ± 4.7%; under setting [3], -0.0162 ± 1.5%; (33 µM, detergent: no detergent) 4.81 ± 1.3%. The AmpC inhibition is, setting by setting: under setting [4], 0.832 ± 4.9%; under setting [5], 5.91 ± 3.5%.
`COc1ccc(/C(Cl)=C(\C=O)c2ccc(OC)cc2)cc1`: the AmpC inhibition is 2.6 ± 2.4% under setting [1]; 17.8 ± 21% (4 µM, detergent: no detergent); 4.97 ± 1.2% under setting [2]; 3.2 ± 5.5% (11 µM, detergent: no detergent); 1.35 ± 3.3% under setting [3]; -9.16 ± 9.6% (33 µM, detergent: no detergent). Further, the AmpC inhibition runs as follows: under setting [4], -4.79 ± 8.1%; under setting [5], 1.57 ± 3.4%.
For the molecule `CNC(=O)Nc1ccc2c(c1)CC[C@@]21OC(=O)N(CC(=O)N(Cc2ccc(F)cc2)[C@@H](C)C(F)(F)F)C1=O`, the AmpC inhibition by setting is: under setting [1], 5.14 ± 2.9%; (4 µM, detergent: no detergent) -1.32 ± 9.8%; under setting [2], 5.67 ± 2.5%; (11 µM, detergent: no detergent) 5.86 ± 3.8%; under setting [3], -0.581 ± 4.1%; (33 µM, detergent: no detergent) -6.17 ± 3.8%. Also, the AmpC inhibition is -3 ± 2.8% under setting [4] and -3.55 ± 4.8% under setting [5].
For the molecule `c1cc(SSc2ccns2)sn1`, the AmpC inhibition under setting [1] came to 7.81 ± 8.7%; the AmpC inhibition (4 µM, detergent: no detergent) is -0.684 ± 6.7%; the AmpC inhibition under setting [2] was 6.83 ± 7.1%; the AmpC inhibition (11 µM, detergent: no detergent) stood at 5.01 ± 6.3%; the AmpC inhibition under setting [3] amounted to 7.13 ± 7.9%; the AmpC inhibition (33 µM, detergent: no detergent) amounted to 3.34 ± 12%. The AmpC inhibition was 9.28 ± 4% under setting [4] and 11 ± 4.2% under setting [5].
Turning to `CC(Cc1ccc(O)c(O)c1)C(C)Cc1ccc(O)c(O)c1` (centres undefined), the AmpC inhibition runs as follows: under setting [1], 0.262 ± 1.6%; (4 µM, detergent: no detergent) 2.98 ± 9.9%; under setting [2], -1.09 ± 14%; (11 µM, detergent: no detergent) 23.2 ± 4%; under setting [3], 1.16 ± 12%; (33 µM, detergent: no detergent) 47.4 ± 7.5%. Further, the AmpC inhibition under setting [4] is -4.88 ± 5.5% and the AmpC inhibition under setting [5] turned out to be 86 ± 2.8%.
Take `O=C1/C(=C/c2ccc(O)c(Br)c2)CCC/C1=C\c1ccc(O)c(Br)c1`: the AmpC inhibition is, setting by setting: under setting [1], 4.59 ± 5%; (4 µM, detergent: no detergent) 7.44 ± 6.5%; under setting [2], 9.28 ± 8.5%; (11 µM, detergent: no detergent) 55.4 ± 9.9%; under setting [3], 5.98 ± 3.4%; (33 µM, detergent: no detergent) 78.6 ± 1.3%. For the same molecule, the AmpC inhibition runs as follows: under setting [4], -4.62 ± 5.8%; under setting [5], 81.8 ± 1.7%.
Turning to `CC1(C)CCC2=C(O1)c1ccccc1C(=O)C2=O`, the AmpC inhibition is 10.1 ± 3.2% under setting [1]; 0.565 ± 6.8% (4 µM, detergent: no detergent); 2.63 ± 1.6% under setting [2]; -4.82 ± 5.1% (11 µM, detergent: no detergent); 6.33 ± 3.7% under setting [3]; -16.2 ± 7.7% (33 µM, detergent: no detergent). Moreover, the AmpC inhibition under setting [4] was -0.871 ± 3.1% and the AmpC inhibition under setting [5] was found to be 4.94 ± 2%.
Turning to `CNC(=O)Nc1ccc2c(c1)[C@@]1(CC2)OC(=O)N(CC(=O)N(Cc2ccc(F)cc2)[C@@H](C)C(F)(F)F)C1=O`, the AmpC inhibition was 9.1 ± 0.37% under setting [1]; 2.44 ± 8.2% (4 µM, detergent: no detergent); 6.71 ± 1% under setting [2]; 7.48 ± 3.8% (11 µM, detergent: no detergent); -0.0601 ± 2.8% under setting [3]; -5.13 ± 2% (33 µM, detergent: no detergent). For the same molecule, the AmpC inhibition is -4.9 ± 5.7% under setting [4] and -1.81 ± 4.7% under setting [5].
Regarding `CCCCCCCCCCCCCCCc1cccc(O)c1C(=O)O`, the AmpC inhibition was determined as 6.97 ± 5.3% under setting [1]; 25.7 ± 18% (4 µM, detergent: no detergent); 6.87 ± 8.5% under setting [2]; 97.15 ± 0.48% (11 µM, detergent: no detergent); 5.05 ± 6.1% under setting [3]; 100 ± 3.9% (33 µM, detergent: no detergent). In addition, the AmpC inhibition under setting [4] is 7.84 ± 4% and the AmpC inhibition under setting [5] turned out to be 99.49 ± 0.71%.
